High-throughput results: PubChem BioAssay, several laboratories
E coli growth-1 = E. coli growth inhibition, primary screen, OD600. Escherichia coli growth, 23 h; stronger effect = lower value. OD600 absorbance (concentration not given with the values). 330,000 tested, 0.21% active;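 active = OD600 absorbance below the run mean of sample wells minus 3.6 SD, in any replicate, cut at about 0.56 in these data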
AddAB inh = growth inhibition of E. coli expressing H. pylori AddAB, primary screen, AddAB inhibitor project, absorbance; inhibition, % at 11.9 µM; 330,000 tested, 0.29% active; AID 435030, 2010; in the data active = inhibition above about 12%;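 also: 0% = vehicle wells of infected cells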
phage Ecoli inh = growth loss of phage-infected E. coli, primary screen, RecBCD inhibitor project, absorbance, with phage, HTS; inhibition, % at 11.9 µM; 360,000 tested, 0.26% active; AID 651602, 2012; in the data active = inhibition above about 11%
E coli growth-2 = E. coli V3065 growth inhibition, primary screen, counter-screen for AddAB inhibitor project, absorbance, OD600 | AID 449728, 2010 | 330,000 tested, 0.27% active | inhibition, % at 11.9 µM | 18 h;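 active = inhibition above the campaign's mean inhibition across all tested compounds plus 3 SD, cut at about 9.9% in these data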;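 also: uninfected addAB+ strain grown without phage in ampicillin broth; 0% = DMSO wells and 100% = ciprofloxacin 0.95 µg/ml wells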
Tat export inh = E. coli Tat export inhibitors, primary screen, MC4100, TorA-mCherry reporter, fluorescence, single point; inhibition, % at 10 µM; 340,000 tested, 0.036% active;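 active = mean replicate inhibition at least 50% and at least half of replicates individually reaching 50%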;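 also: exported cargo escapes ClpAP degradation while cytoplasmic cargo is degraded and loses fluorescence; 0% = median of neutral control wells and 100% = median of NaSCN control wells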
AI-2 QS modul = Vibrio harveyi AI-2 quorum sensing modulators, primary screen, JMH597 strain, luminescence/OD600 ratio. activity change, % at 7.5 µM. 300,000 tested, 0.4% active. Vibrio harveyi JMH597 AI-2 luminescence/OD600 ratio, 9 h; stronger effect = lower value; strain lacks LuxN and CqsS sensors; 0 = neutral-control median; in the data active = activity change below about -75%, passing the limit was not always enough;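 also: luminescence divided by OD600 gain over 9 h not by final OD600 alone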
RecBCD conf = growth loss of phage-infected RecBCD+ E. coli, confirmation, RecBCD inhibitor project, absorbance, E. coli V66, T4 gene 2 phage; AID 651982, 2013; shares compounds with phage Ecoli inh; 890 tested, 45% active; inhibition, % at 11.9 µM; E. coli V66 + T4 2- phage, growth OD;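 active = mean inhibition over triplicates exceeding the hit threshold derived in the original primary screen, cut at about 11% in these data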
Ecoli viability = E. coli viability inhibition, counter-screen for RecBCD inhibitor project, absorbance, high throughput; AID 651983, 2013; 890 tested, 29% active; shares compounds with phage Ecoli inh; inhibition, % at 11.9 µM; absorbance (OD) growth; in the data active = inhibition above about 20%;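 also: E. coli strain V66 grown with compound alone and no phage infection; 0% = bacteria with DMSO vehicle only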
AddAB phage OD = growth loss of phage-infected AddAB-carrying E. coli, confirmation, counter-screen for RecBCD inhibitor project, absorbance, E. coli V3065, T4 phage; shares compounds with phage Ecoli inh; inhibition, % at 11.9 µM; 890 tested, 45% active; E. coli expressing H. pylori AddAB + T4 phage, OD growth; gene 2 mutant T4, recBCD-deleted host; AID 651984, 2013;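 active = mean inhibition above the solvent-only control wells' mean plus 3 SD, cut at about 22% in these data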;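 also: higher means less bacterial growth from phage killing when AddAB is blocked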
The depositor's hits bear a star; x = no result given. Hits are enriched below; roughly 0.79% of the tested compounds scored in any of these assays.

SMILES	E coli growth-1	AddAB inh	phage Ecoli inh	E coli growth-2	Tat export inh	AI-2 QS modul	RecBCD conf	Ecoli viability	AddAB phage OD
Oc1c(Br)cc(Br)c2cccnc12	x	x	44*	x	-10	x	60*	68*	53*
O=C(NCc1ccc2c(c1)CCO2)Nc1cccc(C(F)(F)F)c1	0.66	3	11*	-1	5	-46	0	0	5
Nc1nc(N)c2cc(S(=O)(=O)c3cccc(C(F)(F)F)c3)ccc2n1	x	x	24*	x	x	x	32*	27*	59*
O=C(NNC(=O)c1cc(Br)ccc1Cl)c1csc(N2CCOCC2)n1	0.73	3	-1	-3	5	3	x	x	x
COc1ccc(C(=O)COc2ncnc3cc(Cl)ccc23)cc1	0.7	1	98*	2	10	-4	-5	-5	0
CC1(C)CC(=O)C(C=Nc2ccc(O)cc2)=C(O)C1	0.67	0	1	0	3	23	x	x	x
CC(=O)c1cccc(NC(=O)CSc2ccc(-c3ccccn3)nn2)c1	0.61	11	11*	6	2	5	4	3	18
CCOc1ccc(Nc2nc(N)c3ccccc3n2)cc1	x	x	3	x	-9	3	x	x	x
O=C(NN=Cc1ccc(Sc2ccccn2)o1)c1cccc([N+](=O)[O-])c1	0.71	x	x	x	x	x	x	x	x
Nc1nc2ccc(Cl)cc2o1	0.63	x	13*	x	-16	x	14*	16	37*
O=C(O)CSc1nnc(-c2ccccc2O)n1Cc1ccccc1	0.71	-4	2	0	12	17	x	x	x
O=C1C=CC(n2cc(F)c(=O)[nH]c2=O)O1 (configuration not stated)	x	x	24*	x	x	x	32*	22*	46*
O=C(NN=C(c1ccccc1)c1cccnc1)C(O)(c1ccccc1)c1ccccc1	0.69	x	x	x	x	x	x	x	x
O=C(CSc1ccc(-c2ccccn2)nn1)c1ccc([N+](=O)[O-])cc1	0.66	7	12*	5	-4	24	-1	0	5
CCCC=C1CCCOC(C(=O)NCCNCCO)(C(F)(F)F)C1 (configuration not stated)	0.66	x	x	x	x	x	x	x	x
CCCCC(=O)NC(c1cccc([N+](=O)[O-])c1)c1ccc2cccnc2c1O (configuration not stated)	0.59	x	19*	x	2	x	16*	18	25*
O=C(NNC(=O)c1ccc2ccccc2c1O)Nc1ccc(F)cc1	0.73	10	12*	9	-2	9	5	6	8
O=C(c1ccco1)N1CCCN(Cc2nc(-c3ccc4c(c3)OCO4)no2)CC1	0.68	-2	15*	0	4	24	1	1	-2
Cc1nn(-c2ccccc2)c(C)c1C=NNC(=O)CSc1nc2ccccc2c(=O)n1-c1ccccc1	0.73	x	x	x	x	x	x	x	x
Cc1ccc(C=NNC(=O)CSc2nnc(-c3ccc(Cl)cc3)n2-c2ccccc2)o1	0.73	x	x	x	x	x	x	x	x
C#CCOCCOCCOCCNc1nc(N2CCN(C(=O)C(CCCCN)n3cc(C(N)CO)nn3)CC2)nc(N2CCN(C(=O)C(Cc3ccc(O)cc3)n3cc(C(N)CC(C)C)nn3)CC2)n1 (configuration not stated)	0.6	x	x	x	x	x	x	x	x
CN1CCN(C(=O)N(c2ccccc2)c2ccccc2)CC1	0.7	1	98*	0	7	13	-3	-2	-1
CC(C)(C)c1cc[n+](-c2[nH]c(=O)sc2C=N/N=C(\[O-])c2ccccc2)cc1	0.67	x	x	x	x	x	x	x	x
Cc1ccc(NC(=O)CCCSc2nc3ccccc3[nH]2)cc1	0.63	10	12*	14*	-28	37	8	11	8
CCCC(=O)NC(c1cccs1)c1cc([N+](=O)[O-])c2cccnc2c1O (configuration not stated)	0.66	5	3	-1	-7	-26	x	x	x
SMILES	E coli growth-1	AddAB inh	phage Ecoli inh	E coli growth-2	Tat export inh	AI-2 QS modul	RecBCD conf	Ecoli viability	AddAB phage OD
O=C(/C(=N/N=C/c1ccc(O)c(O)c1O)c1ccccc1)c1ccccc1	x	7	12*	6	6	-35	6	6	7
Nc1c(Cl)ncnc1N/N=C/c1ccccn1	x	2	30*	-2	x	x	38*	49*	37*
O=C(OCc1cc(Cl)ccc1OC(F)F)c1cncc(Br)c1	0.67	-1	3	-1	9	51	x	x	x
FC(F)(F)Sc1ccc(NC(=S)NCc2ccccc2)cc1	0.6	11	13*	10*	-13	-12	7	8	13
Cc1nc(NN=Cc2ccccn2)sc1C	0.65	x	x	x	x	x	x	x	x
CCC(C)C(C(=O)N1CCN(C(=O)OC(C)(C)C)CC1)n1cc(CCC(=O)O)nn1 (configuration not stated)	0.69	x	x	x	x	x	x	x	x
CNc1ncnc(Sc2nc(N)nc3nc[nH]c23)c1[N+](=O)[O-]	x	x	62*	x	-1	x	55*	65*	79*
Nc1nonc1-n1nnc(C(=O)NN=Cc2ccccc2Cl)c1CN1CCOCC1	0.71	x	x	x	x	x	x	x	x
Cc1cc(C(=O)OCC(=O)Nc2ccccc2)c(C)o1	0.73	-1	1	3	4	-63	x	x	x
O=C(C(=O)c1cc(Br)ccc1O)c1cc(Br)ccc1O	0.17*	x	13*	x	-9	x	13*	17	16
CC(C)c1ccc(CNc2ccc([N+](=O)[O-])cn2)cc1	0.64	0	5	1	-2	-55	x	x	x
O=C(Nc1ccccc1)Nc1ccc(Br)c(Cl)c1	0.58	7	12*	7	-5	11	7	7	5
CON=CNC(=O)NOCc1ccc(Cl)cc1Cl	0.68	x	x	x	x	x	x	x	x
Cc1ccc(S(=O)(=O)NN=Cc2cccc3c2OCCO3)cc1	0.72	x	x	x	x	x	x	x	x
O=C(/C=C/c1ccc(Br)cc1)NCc1cccs1	0.7	3	5	2	-15	-31	x	x	x
O=c1[nH]c2ccccc2nc1C=Cc1ccc(Cl)cc1	0.7	x	x	x	x	x	x	x	x
C=C1C=C(C)C(C)(O)CC(O)CC(=O)C(O)C(O)C(C)CC(C)OC(=O)C(C)=CCCC=CC(OC)C(O)CC(C)C1 (configuration not stated)	0.68	x	x	x	x	x	x	x	x
CC(=O)N1N=C(c2cccc(O)c2)CC1c1cccs1 (configuration not stated)	0.66	x	11*	x	2	17	-6	-7	-1
O=C(O)c1nn(CCSc2ccccc2F)c(=O)c2ccccc12	0.7	-1	37*	0	-4	-10	-5	-5	0
